The source of these data is ChEMBL document CHEMBL3988442, “University of Dundee, Small-Polar-MMV Screening Library” (2021).

For some of these results: Potency and affinity values are given separately.

What all share (set-up): scale not given: direction of the effect not stated beside the values
Experiment [1] addresses Protein translocase subunit SecA (Escherichia coli (strain K12)) (UniProt P10408). Nature of the experiment: Assay to Identify E. coli SecA ATPase Inhibitors. Format: functional. To be noted: 30 µM.
Experiment [2] concerns the target T1, Ubiquitin-activating enzyme e1, putative (Leishmania donovani (strain BPK282A1)) (UniProt E9BSI1).
T1 sequence (whole entry): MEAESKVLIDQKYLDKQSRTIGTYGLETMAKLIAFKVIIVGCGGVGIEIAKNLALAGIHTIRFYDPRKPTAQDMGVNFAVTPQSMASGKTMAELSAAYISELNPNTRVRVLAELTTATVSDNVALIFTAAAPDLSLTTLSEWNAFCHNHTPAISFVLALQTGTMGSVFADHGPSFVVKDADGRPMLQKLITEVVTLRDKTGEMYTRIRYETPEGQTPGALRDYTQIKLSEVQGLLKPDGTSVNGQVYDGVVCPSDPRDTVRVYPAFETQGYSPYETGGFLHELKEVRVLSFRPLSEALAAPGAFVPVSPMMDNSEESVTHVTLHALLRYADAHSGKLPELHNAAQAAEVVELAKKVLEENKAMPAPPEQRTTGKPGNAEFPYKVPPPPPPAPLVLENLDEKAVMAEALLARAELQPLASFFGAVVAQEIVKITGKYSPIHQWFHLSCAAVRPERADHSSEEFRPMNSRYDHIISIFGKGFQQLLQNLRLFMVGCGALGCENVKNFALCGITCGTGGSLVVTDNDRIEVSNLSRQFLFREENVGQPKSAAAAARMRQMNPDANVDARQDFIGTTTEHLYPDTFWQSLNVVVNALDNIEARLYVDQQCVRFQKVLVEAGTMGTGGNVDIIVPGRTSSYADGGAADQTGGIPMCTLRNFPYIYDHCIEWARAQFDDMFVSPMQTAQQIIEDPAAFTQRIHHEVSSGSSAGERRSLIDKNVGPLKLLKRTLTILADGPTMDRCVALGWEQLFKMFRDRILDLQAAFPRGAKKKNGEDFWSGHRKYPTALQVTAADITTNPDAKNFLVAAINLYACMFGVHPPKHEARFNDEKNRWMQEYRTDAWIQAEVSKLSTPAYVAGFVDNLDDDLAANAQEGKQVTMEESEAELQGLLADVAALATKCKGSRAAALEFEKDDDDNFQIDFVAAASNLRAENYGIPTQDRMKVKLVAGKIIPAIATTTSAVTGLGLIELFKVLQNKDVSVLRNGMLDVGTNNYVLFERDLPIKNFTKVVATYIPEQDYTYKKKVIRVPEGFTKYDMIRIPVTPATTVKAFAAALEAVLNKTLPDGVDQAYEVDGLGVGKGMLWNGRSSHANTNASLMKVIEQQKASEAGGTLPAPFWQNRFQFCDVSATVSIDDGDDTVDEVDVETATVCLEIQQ
Nature of the experiment: Leishmania donovani Ubiquitin Activating Enzyme (LdE1). To be noted: 30 µM. Format: functional.

In experiment [3] the target is AMP-activated protein kinase, AMPK (Homo sapiens) (UniProt P54646+O43741+P54619+Q9UGJ0+Q9Y478+Q13131+Q9UGI9). Briefly: AMP-dependent Kinase enzyme assay. An in vitro enzyme assay that detects ADP turnover that is directly proportional to AMPK activity. This uses naive AMPK that is activated during the assay with MK-8722. To be noted: 30 µM. Format: functional.
The target in experiment [4] is Sialic acid-binding Ig-like lectin 9 (Homo sapiens) (UniProt Q9Y336). Nature of the experiment: Hs-Siglec9 ALPHAscreen SOP 20170721. To be noted: 10 µM.
Sialic acid-binding Ig-like lectin 9 (Homo sapiens), sequence (Q9Y336 whole entry): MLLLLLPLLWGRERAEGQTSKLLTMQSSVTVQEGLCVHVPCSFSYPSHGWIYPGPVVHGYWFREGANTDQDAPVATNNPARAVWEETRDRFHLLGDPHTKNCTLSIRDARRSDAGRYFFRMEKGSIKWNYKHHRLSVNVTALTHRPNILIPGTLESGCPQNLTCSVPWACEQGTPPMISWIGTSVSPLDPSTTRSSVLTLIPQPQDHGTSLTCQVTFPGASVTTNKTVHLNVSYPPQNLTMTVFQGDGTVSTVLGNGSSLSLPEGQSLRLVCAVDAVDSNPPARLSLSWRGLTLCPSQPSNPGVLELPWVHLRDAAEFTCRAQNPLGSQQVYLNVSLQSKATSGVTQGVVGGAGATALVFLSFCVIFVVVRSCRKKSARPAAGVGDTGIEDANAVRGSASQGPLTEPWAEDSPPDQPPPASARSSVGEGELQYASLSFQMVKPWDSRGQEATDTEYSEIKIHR
Experiment [5] deals with Trypanosoma cruzi. Nature of the experiment: Trypanosoma cruzi phosphomannomutase and mannose-1-phosphate guanylyltransferase assay. Format: functional. To be noted: 10 µM.
The target of experiment [6] is T2, Arginase-2, mitochondrial (Homo sapiens) (UniProt P78540).
T2 sequence (whole entry): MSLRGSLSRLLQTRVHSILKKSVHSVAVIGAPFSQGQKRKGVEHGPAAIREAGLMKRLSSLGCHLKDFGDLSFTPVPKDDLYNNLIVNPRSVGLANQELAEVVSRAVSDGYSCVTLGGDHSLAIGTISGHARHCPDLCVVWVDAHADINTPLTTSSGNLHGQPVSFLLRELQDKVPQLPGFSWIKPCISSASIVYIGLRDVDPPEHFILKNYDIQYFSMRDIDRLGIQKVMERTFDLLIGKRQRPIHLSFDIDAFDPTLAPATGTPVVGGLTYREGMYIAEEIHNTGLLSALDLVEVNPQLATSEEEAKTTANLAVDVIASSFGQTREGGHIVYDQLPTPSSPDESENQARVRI
Nature of the experiment: in vitro enzyme assay to detect the production of urea directly proportional to the activity of Arginase II. Note: in the data most compounds retested in dose-response had high values. Format: functional. To be noted: 33.3 µM.

The target in experiment [7] is T3, Proteasome subunit beta (Trypanosoma cruzi) (UniProt O96673).
T3 sequence (whole entry): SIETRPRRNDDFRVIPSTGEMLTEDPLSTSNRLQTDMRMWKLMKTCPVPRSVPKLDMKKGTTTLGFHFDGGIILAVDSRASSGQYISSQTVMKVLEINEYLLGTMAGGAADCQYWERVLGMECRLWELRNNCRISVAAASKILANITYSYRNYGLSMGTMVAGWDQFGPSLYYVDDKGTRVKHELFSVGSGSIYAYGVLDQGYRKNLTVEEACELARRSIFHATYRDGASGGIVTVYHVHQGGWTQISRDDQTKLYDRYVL
Nature of the experiment: Trypanosoma cruzi proteasome chymotrypsin-like activity (TcProtChymo) assay. Note: in the data most compounds retested in dose-response had high values. To be noted: 9.37 µM. Format: functional.

Experiment [8] is filed under the species Homo sapiens. Nature of the experiment: To identify inhibition of the IFN signalling (Jak-Stat) pathway via expression of an eGFP reporter gene under the control of an IFN-stimulated response element (ISRE) containing MxA promoter. Format: functional. To be noted: 30 µM.
Experiment [9] concerns the target T4, Tyrosyl-tRNA synthetase, putative (Trypanosoma cruzi (strain CL Brener)) (UniProt Q4DSP6).
T4 sequence (whole entry): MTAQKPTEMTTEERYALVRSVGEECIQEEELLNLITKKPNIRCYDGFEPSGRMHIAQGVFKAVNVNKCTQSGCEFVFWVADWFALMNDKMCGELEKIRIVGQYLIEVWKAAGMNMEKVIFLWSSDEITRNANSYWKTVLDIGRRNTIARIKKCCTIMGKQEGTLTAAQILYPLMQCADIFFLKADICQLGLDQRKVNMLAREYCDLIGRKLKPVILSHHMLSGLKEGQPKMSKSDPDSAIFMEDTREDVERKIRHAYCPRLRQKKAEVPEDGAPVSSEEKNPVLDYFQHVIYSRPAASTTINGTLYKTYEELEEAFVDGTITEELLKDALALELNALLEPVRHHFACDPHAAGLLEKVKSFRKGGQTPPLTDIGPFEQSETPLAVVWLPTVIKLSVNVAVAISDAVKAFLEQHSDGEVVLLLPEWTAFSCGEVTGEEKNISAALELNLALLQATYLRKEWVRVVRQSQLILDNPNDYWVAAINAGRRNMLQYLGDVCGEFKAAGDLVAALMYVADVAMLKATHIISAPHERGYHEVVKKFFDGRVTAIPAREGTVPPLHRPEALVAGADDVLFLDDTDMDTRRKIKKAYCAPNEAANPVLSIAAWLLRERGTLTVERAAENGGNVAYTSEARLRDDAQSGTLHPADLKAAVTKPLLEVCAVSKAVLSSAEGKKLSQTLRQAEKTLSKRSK
Briefly: Trypanosoma cruzi tyrosyl tRNA synthetase (TcYRS) _High Tyrosine SOP. Note: in the data most compounds retested in dose-response had high values. Format: functional. To be noted: 30 µM.

The target in experiment [10] is T4, Tyrosyl-tRNA synthetase, putative (Trypanosoma cruzi (strain CL Brener)). Briefly: Trypanosoma cruzi tyrosyl tRNA synthetase (TcYRS) SOP. Format: functional. To be noted: 30 µM.
Experiment [11] concerns the target Chromo domain-containing protein 1 (Saccharomyces cerevisiae (strain ATCC 204508 / S288c) (Baker's yeast)) (UniProt P32657). Briefly: ScCHD-1 Enzyme Inhibition Assay. Note: in the data most compounds retested in dose-response had high values. Format: functional. To be noted: 30 µM.

Chromo domain-containing protein 1 (Saccharomyces cerevisiae (strain ATCC 204508 / S288c) (Baker's yeast)), sequence (P32657 whole entry, the tested form may be a part): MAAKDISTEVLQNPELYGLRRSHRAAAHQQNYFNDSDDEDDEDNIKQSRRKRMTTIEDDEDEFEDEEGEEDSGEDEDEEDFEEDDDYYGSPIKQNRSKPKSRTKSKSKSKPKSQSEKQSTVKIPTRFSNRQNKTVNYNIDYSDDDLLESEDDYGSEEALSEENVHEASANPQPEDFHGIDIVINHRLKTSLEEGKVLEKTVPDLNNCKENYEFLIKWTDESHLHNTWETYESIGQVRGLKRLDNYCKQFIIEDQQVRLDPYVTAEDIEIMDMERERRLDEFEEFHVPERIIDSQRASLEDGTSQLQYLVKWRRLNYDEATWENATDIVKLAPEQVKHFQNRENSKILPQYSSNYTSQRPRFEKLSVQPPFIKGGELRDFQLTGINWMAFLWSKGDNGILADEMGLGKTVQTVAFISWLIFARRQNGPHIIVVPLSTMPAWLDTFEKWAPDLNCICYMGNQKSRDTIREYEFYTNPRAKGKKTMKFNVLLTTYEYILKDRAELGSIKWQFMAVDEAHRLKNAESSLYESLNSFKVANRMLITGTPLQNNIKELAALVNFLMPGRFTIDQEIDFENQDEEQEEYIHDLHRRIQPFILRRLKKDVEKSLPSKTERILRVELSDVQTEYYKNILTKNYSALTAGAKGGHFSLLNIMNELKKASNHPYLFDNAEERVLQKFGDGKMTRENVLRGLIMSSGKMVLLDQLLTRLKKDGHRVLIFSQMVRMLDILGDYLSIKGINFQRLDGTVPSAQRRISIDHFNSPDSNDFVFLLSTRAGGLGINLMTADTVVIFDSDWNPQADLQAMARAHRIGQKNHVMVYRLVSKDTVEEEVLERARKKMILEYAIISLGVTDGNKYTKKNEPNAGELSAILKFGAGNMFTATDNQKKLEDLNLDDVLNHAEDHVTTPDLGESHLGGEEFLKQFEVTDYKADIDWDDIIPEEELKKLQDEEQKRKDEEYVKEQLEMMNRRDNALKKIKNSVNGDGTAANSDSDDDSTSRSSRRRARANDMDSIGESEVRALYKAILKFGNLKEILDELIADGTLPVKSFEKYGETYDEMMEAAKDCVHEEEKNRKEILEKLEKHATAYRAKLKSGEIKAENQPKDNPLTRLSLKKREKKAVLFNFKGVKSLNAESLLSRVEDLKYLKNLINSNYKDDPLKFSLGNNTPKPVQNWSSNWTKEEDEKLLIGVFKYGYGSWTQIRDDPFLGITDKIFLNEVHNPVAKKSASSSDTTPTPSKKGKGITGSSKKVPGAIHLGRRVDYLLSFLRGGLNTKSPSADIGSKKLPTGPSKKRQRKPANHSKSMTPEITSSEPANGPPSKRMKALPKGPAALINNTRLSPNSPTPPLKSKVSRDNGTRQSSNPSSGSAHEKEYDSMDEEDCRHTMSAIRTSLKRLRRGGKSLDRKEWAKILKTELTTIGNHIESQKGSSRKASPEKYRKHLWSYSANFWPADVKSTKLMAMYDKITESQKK
Protein translocase subunit SecA (Escherichia coli (strain K12)), sequence (P10408 whole entry): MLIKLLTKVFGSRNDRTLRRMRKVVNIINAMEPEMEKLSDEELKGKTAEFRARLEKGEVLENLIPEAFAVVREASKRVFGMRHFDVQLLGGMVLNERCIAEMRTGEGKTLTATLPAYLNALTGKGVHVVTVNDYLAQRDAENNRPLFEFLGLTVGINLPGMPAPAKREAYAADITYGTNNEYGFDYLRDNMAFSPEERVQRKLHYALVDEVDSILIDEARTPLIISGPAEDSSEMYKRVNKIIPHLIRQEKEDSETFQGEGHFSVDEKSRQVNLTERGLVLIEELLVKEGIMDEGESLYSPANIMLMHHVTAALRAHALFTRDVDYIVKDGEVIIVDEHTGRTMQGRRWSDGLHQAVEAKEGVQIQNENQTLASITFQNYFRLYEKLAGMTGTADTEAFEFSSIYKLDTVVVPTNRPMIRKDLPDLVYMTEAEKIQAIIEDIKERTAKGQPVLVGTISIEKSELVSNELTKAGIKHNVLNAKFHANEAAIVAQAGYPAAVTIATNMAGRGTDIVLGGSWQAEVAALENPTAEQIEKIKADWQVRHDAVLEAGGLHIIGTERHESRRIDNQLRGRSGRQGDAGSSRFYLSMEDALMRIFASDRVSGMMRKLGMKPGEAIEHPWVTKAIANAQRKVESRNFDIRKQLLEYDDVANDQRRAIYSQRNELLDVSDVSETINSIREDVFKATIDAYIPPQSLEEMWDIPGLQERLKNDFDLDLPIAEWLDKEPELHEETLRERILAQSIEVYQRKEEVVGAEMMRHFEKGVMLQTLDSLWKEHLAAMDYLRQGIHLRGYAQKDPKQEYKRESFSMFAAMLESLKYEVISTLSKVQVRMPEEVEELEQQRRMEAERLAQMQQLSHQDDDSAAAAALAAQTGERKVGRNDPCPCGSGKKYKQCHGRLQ

As to `COCCN1C[C@@H]2CN(c3ncccn3)C[C@@H]2C1=O`, the Percent Effect in experiment [1] was -4.06%; in [2], 2.7%; in experiment [3], 0.915%; in [4], -6.74%; in [5], -0.586%; in [6] it was -4.17%. Besides, the Percent Effect is 8.2% in experiment [7]; -19.7% in experiment [8]; 76.2% in experiment [9]; -1.22% in [10]; 474% in experiment [11].
As to `Cc1cccc(-c2nc(CN3CCc4cnc(C)nc4C3)no2)c1`, the Percent Effect in [1] was -6.65%; in [2] it was 7.79%; in experiment [3], 64%; in [4] it was 10.5%; in experiment [5] it was 0.374%; in experiment [6], 1.42%. In addition, the Percent Effect in experiment [7] is 0.169%; in [8], -1.99%; in experiment [9], 10.7%; in experiment [10], 9.76%; in [11] it was -4.89%.
On to `CC(NC(=O)CSCC#N)c1ccccc1` (stereo unspecified), for which the Percent Effect is -1.5% in [1]; 28.9% in experiment [2]; -6.37% in experiment [3]; -7.6% in experiment [4]; 5.51% in [5]; 0% in [6]. Besides, the Percent Effect is 15% in experiment [7]; 5.31% in experiment [8]; 7.39% in experiment [9]; 23.5% in experiment [10]; -11.2% in experiment [11].
For `CCOc1ccccc1C1CCCN1` (stereo unspecified), the Percent Effect in experiment [1] is -5.25%; in experiment [2], 7.89%; in experiment [3] it was 2.38%; in experiment [4], -2.36%; in [5] it was 1.27%; in experiment [6] it was -7.1%. Further, the Percent Effect in experiment [7] is 15.4%; in [8] it was -5.78%; in experiment [9], -1.06%; in experiment [10] it was 2.6%; in experiment [11], -7.12%.
Regarding `Cc1cccnc1NC(=O)CSc1ccc2c(c1)OCCO2`, the Percent Effect in experiment [1] was -3.38%; in [2] it was -4.17%; in experiment [3] it was -2.48%; in experiment [4] it was -6.94%; in experiment [5], -2.04%; in experiment [6] it was -1.77%. Also, the Percent Effect is 8.42% in experiment [7]; 7.78% in experiment [8]; 0% in experiment [9]; -2.56% in experiment [10]; -2.02% in experiment [11].
For the compound `CCC(=O)NC1CCN(c2cccc(CC)c2)CC1`, the Percent Effect in experiment [1] was -7.28%; in experiment [2], 3.8%; in experiment [3] it was 2.12%; in [4] it was -4.76%; in [5], 1.13%; in [6], -1.5%. For the same compound, the Percent Effect is 4.97% in [7]; 16.9% in experiment [8]; 3.12% in [9]; -10.1% in experiment [10]; -27.3% in experiment [11].
Turning to `c1cc(CNCC2OCCc3cn(CC4CCOCC4)nc32)ccn1` (stereo unspecified), the Percent Effect was -0.867% in experiment [1]; -37.8% in experiment [2]; 1.52% in experiment [3]; -8.34% in experiment [4]; 1.86% in experiment [5]; 4.78% in experiment [6]. Also, the Percent Effect turned out to be 29% in experiment [7]; 18.1% in experiment [8]; 6.49% in [9]; 17.9% in experiment [10]; 1.56% in experiment [11].
As to `COCc1noc(C2(c3ccc(Br)cc3)CCOCC2)n1`, the Percent Effect was -2.85% in experiment [1]; -2.7% in [2]; 1.95% in experiment [3]; -4.39% in [4]; -6.95% in experiment [5]; 1.91% in experiment [6]. The Percent Effect was 9.83% in experiment [7]; 4.48% in experiment [8]; -1.59% in experiment [9]; 4.88% in [10]; -3.06% in experiment [11].
For the compound `CCOc1ccc(S(=O)(=O)NC(=O)CCC2CCCO2)cc1` (stereo unspecified), the Percent Effect in [1] is -3.8%; in [2] it was 13.5%; in experiment [3] it was -7.18%; in experiment [4], -5.67%; in [5], 0.283%; in [6] it was -5.21%. Also, the Percent Effect in experiment [7] is 17.5%; in experiment [8], 1.86%; in experiment [9], 10.3%; in [10] it was 18.5%; in experiment [11], -9.06%.
On to `c1ccc(Cn2cc3c(n2)C(COCC2CC2)OCC3)nc1` (stereo unspecified), for which the Percent Effect in [1] is 3.09%; in [2] it was 10.4%; in [3] it was -0.118%; in experiment [4] it was -14.8%; in [5], -4.24%; in [6], 3.23%. Also, the Percent Effect is 12.4% in experiment [7]; 8.69% in experiment [8]; 1.06% in [9]; 6.41% in experiment [10]; -7.74% in experiment [11].
Regarding `Cn1ccc(C(=O)N2CCN(c3ncccn3)CC2)cc1=O`, the Percent Effect is -7.23% in [1]; 5.41% in [2]; 33.6% in [3]; 9.56% in experiment [4]; -3.49% in experiment [5]; -2% in [6]. Moreover, the Percent Effect is 6.13% in experiment [7]; 4.12% in experiment [8]; 3.45% in experiment [9]; 11.1% in experiment [10]; -2.92% in experiment [11].
